Laboratory results taken from PubChem BioAssay (Tox21).
Values without a mark were called inactive. Inconclusive results are not listed. A call without a number means that no potency is given here. The source made the active and inactive calls. Unless noted, the call rests on the fitted dose curve; in most records, active means well fitted curve in the direction sought with a large enough effect in the repeat runs; inconclusive means weak or mixed curves; inactive means no such curve, though single readings can be large; an effect the other way counts as inactive or inconclusive.

Assays:
[1] = qHTS assay to identify small molecule antagonists of the glucocorticoid receptor (GR) signaling pathway - cell viability counter screen (AID 720693); further: nearly all actives have a fitted effect of over 55% in size
[2] = qHTS assay for identifying genotoxic compounds that show differential cytotoxicity against isogenic chicken DT40 cell lines with known DNA damage response pathways - wild type cell line (AID 743012); further: nearly all actives have a fitted effect of over 60% in size; further: potency means the concentration at half of the fitted maximal effect
Summary of the method: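 Viability of DNA repair-proficient chicken DT40 cells was assessed by CellTiter-Glo luminescence following 40 h compound exposure at 37 C/5% CO2.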

[3] = qHTS assay for identifying genotoxic compounds that show differential cytotoxicity against isogenic chicken DT40 cell lines with known DNA damage response pathways - Rad54/Ku70 mutant cell line (AID 743015); further: nearly all actives have a fitted effect of over 60% in size; further: potency means the concentration at half of the fitted maximal effect
[4] = qHTS assay to identify small molecule antagonists of the androgen receptor (AR) signaling pathway - cell viability counter screen (AID 743033; further: nearly all actives have a fitted effect of over 45% in size)
[5] = qHTS assay to identify small molecule antagonists of the androgen receptor (AR) signaling pathway using the MDA cell line - cell viability counter screen (AID 743041; further: nearly all actives have a fitted effect of over 45% in size)
Summary of the method: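 Compound exposure lasted 16 h at 37C in MDA-kb2 AR-luc cells stimulated with R1881. Protease-based CellTiter-Fluor reagent was applied for the final 30 min and fluorescence measured.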

[6] = qHTS assay to identify small molecule antagonists of the thyroid receptor (TR) signaling pathway - cell viability counter screen (AID 743064); further: nearly all actives have a fitted effect of over 50% in size; further: potency means the concentration at half of the fitted maximal effect
Summary of the method: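 Rat GH3 pituitary tumor cells stably expressing two TR response elements driving luciferase were plated, rested 4 h, then dosed with library compounds and T3 (1 nM final). After 23.5 h at 37 °C, CellTiter-Fluor was added for 30 min and fluorescence recorded.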

[7] = target: Androgen receptor (Homo sapiens) (UniProt P10275); assay: qHTS assay to identify small molecule antagonists of the androgen receptor (AR) signaling pathway (AID 743035; active means well fitted inhibition curve with a large enough effect in the signal ratio in the repeat runs, not every such curve was filed as active; the % refers to the signal ratio)
Sequence of Androgen receptor (Homo sapiens) (P10275 whole entry, looked up): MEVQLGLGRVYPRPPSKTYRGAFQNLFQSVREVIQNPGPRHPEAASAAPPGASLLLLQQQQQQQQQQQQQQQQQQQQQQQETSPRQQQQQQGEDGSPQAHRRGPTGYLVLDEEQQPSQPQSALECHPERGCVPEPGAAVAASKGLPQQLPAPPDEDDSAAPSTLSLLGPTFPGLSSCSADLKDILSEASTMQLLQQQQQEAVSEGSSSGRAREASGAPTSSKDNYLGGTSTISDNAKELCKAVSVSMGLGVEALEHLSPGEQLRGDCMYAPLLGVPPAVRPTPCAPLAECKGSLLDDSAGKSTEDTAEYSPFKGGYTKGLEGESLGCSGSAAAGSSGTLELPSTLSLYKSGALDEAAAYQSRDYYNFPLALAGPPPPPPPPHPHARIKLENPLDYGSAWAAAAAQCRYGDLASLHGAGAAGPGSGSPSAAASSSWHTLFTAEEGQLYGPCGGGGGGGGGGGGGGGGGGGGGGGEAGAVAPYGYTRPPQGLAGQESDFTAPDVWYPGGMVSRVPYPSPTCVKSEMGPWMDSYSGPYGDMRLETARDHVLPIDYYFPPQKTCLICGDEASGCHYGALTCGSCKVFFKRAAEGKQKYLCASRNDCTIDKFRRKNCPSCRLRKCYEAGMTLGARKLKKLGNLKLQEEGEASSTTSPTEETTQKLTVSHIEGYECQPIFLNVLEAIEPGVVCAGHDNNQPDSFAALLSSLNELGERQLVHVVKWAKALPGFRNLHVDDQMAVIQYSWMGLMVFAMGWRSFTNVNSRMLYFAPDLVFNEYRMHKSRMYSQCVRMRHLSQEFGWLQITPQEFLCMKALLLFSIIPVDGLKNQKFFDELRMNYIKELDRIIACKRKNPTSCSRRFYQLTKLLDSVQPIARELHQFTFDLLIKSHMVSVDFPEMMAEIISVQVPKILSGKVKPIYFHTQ
Summary of the method: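 Reporter HEK293 cells were exposed to compounds and R1881 overnight (16 h, 37C); beta-lactamase activity was then quantified by FRET fluorescence.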

[8] = target: Androgen receptor (Homo sapiens) (UniProt P10275); assay: qHTS assay to identify small molecule agonists of the androgen receptor (AR) signaling pathway (AID 743036; active means well fitted activation curve with a large enough effect in the signal ratio in the repeat runs, with a control signal flat, not every such curve was filed as active; the % refers to the signal ratio)
Summary of the method: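 Quantitative HTS of the Tox21 10K library in HEK293 cells bearing a stably integrated UAS-controlled beta-lactamase reporter. Compound exposure lasted 16 h at 37C. Reporter activity was detected by FRET substrate fluorescence after 2 h at room temperature.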

[9] = target: Androgen receptor (Homo sapiens) (UniProt P10275); assay: qHTS assay to identify small molecule agonists of the androgen receptor (AR) signaling pathway using the MDA cell line (AID 743040; further: nearly all actives have a fitted effect of over 20% in size)
Summary of the method: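 Testing was done with the MDA-kb2 AR-luc line, a human breast carcinoma stably transfected with MMTV-luciferase containing AR and GR response elements. Cells were exposed 16 h at 37C before ONE-Glo luminescence detection.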

[10] = qHTS assay for identifying genotoxic compounds that show differential cytotoxicity against isogenic chicken DT40 cell lines with known DNA damage response pathways - Rev3 mutant cell line (AID 743014); further: nearly all actives have a fitted effect of over 55% in size; further: potency means the concentration at half of the fitted maximal effect

Compound	outcome [1]	Potency [2]	Potency [3]	outcome [4]	Potency [5]	Potency [6]	Potency [7]	outcome [8]	Potency [9]	Potency [10]
Nc1cc(N)cc(C(=O)O)c1	inactive	inactive	inactive	inactive	inactive	inactive				
CC1(C)SC(C)(C)SC(C)(C)S1	inactive	inactive		inactive	inactive	inactive	inactive	inactive	inactive	
CCc1cc(S(=O)(=O)O)c2cc(C(C)C)cccc1-2	inactive	inactive	inactive	inactive	inactive	inactive				
CC(O)CN(CCCN(C)C)CCCN(C)C (centres undefined)	inactive	inactive	inactive	inactive	inactive	inactive				
NC(=O)Nc1nc2ccccc2[nH]1	inactive	inactive	inactive	inactive	inactive	inactive				
COc1cccc(OC)c1	inactive	inactive	inactive	inactive	inactive	inactive				
CCCc1ccccc1O	inactive	inactive	inactive		inactive	inactive				
Cc1cc(C)cc(OCC2CNC(=O)O2)c1 (centres undefined)	inactive	inactive	inactive	inactive	inactive	inactive				
C(=C(c1ccccc1)c1ccccc1)c1ccccc1	inactive	inactive		inactive		inactive				
OC[C@H]1O[C@@H]2O[C@H]3[C@H](O)[C@@H](O)[C@@H](O[C@H]4[C@H](O)[C@@H](O)[C@@H](O[C@H]5[C@H](O)[C@@H](O)[C@@H](O[C@H]6[C@H](O)[C@@H](O)[C@@H](O[C@H]7[C@H](O)[C@@H](O)[C@@H](O[C@H]8[C@H](O)[C@@H](O)[C@@H](O[C@H]9[C@H](O)[C@@H](O)[C@@H](O[C@H]1[C@H](O)[C@H]2O)O[C@@H]9CO)O[C@@H]8CO)O[C@@H]7CO)O[C@@H]6CO)O[C@@H]5CO)O[C@@H]4CO)O[C@@H]3CO	inactive	inactive	inactive	inactive	inactive	inactive				
C=CCSCC1Nc2cc(Cl)c(S(N)(=O)=O)cc2S(=O)(=O)N1 (centres undefined)	inactive	inactive	inactive	inactive		inactive				
OCC(CO)(CO)COCC(CO)(CO)CO	inactive	inactive	inactive	inactive	inactive	inactive				
C=CCOCC(O)CS(=O)(=O)O (centres undefined)	inactive	inactive	inactive	inactive	inactive	inactive				
COC(=O)C1=C(C)NC(C)=C(C(=O)OCC(C)=O)C1c1ccccc1[N+](=O)[O-] (centres undefined)	inactive	5.96 µM (active)	10.6 µM (active)			8.41 µM (active)				
COCc1ccc(COC)cc1	inactive	inactive	inactive	inactive	inactive	inactive				
NCCNC(=O)c1ccc(Cl)cn1	inactive	inactive	inactive	inactive		inactive				
O=C(O)c1ccc[n+]([O-])c1	inactive	inactive	inactive		inactive	inactive	inactive	inactive	inactive	
CCC(C)(C)C1CCC(OC)CC1 (centres undefined)	inactive	inactive	inactive	inactive	inactive	inactive				
CC(C=O)Cc1ccc(C(C)C)cc1 (centres undefined)	inactive	inactive	inactive	inactive	inactive	inactive				
CC(C)(C)C(=O)/C=C/c1ccc(Cl)cc1	inactive	inactive		inactive	inactive	inactive				
COc1cc(O)cc(O)c1	inactive	inactive	inactive			inactive				
CCCCN(CCO)CCO	inactive	inactive	inactive	inactive	inactive	inactive				

Compound	outcome [1]	Potency [2]	Potency [3]	outcome [4]	Potency [5]	Potency [6]	Potency [7]	outcome [8]	Potency [9]	Potency [10]
CC(C)(C)N(CCO)CCO		inactive	inactive	inactive	inactive					inactive
CC(CCO)CCCC(C)(C)O (centres undefined)	inactive				inactive	inactive				48.6 µM (active)
Oc1cc(O)c2c(c1)O[C@H](c1ccc(O)c(O)c1)[C@H](O)C2		inactive	inactive	inactive	inactive	inactive				inactive
COc1nc(C)nc(N)n1	inactive		inactive			inactive				inactive
CC1=CCC2C(C1)C2(C)C (centres undefined)	inactive				inactive	inactive	inactive	inactive	inactive	
CCN1CCCC(OC(=O)C(c2ccccc2)c2ccccc2)C1 (centres undefined)	inactive			inactive	inactive	12.7 µM (active)				
c1ccc2cnncc2c1	inactive		inactive	inactive						inactive
C=C(C)C(=O)NCCCN(C)C	inactive		inactive	inactive	inactive	inactive				inactive
CCCOc1ccccc1-c1nc2n[nH]nc2c(=O)[nH]1	inactive	inactive			inactive	inactive				
CC(C)CCOC(=O)CC(C)C	inactive		inactive	inactive	inactive	inactive				inactive
CCCCNc1ccccc1		inactive	inactive	inactive	inactive	inactive	inactive		inactive	inactive
O=C(O)/C=C/c1ccc(/C=C/C(=O)O)cc1		inactive	inactive	inactive	inactive	inactive	inactive	inactive	inactive	inactive
N#CCN(CC#N)CCN(CC#N)CC#N		inactive	inactive	inactive	inactive	inactive				inactive
CCC(=O)/C=C/c1ccc(OC)cc1	inactive		54.5 µM (active)	inactive		inactive				
CCn1cc(C(=O)O)c(=O)c2cc(F)c(N3CCN(C)CC3)cc21	inactive			inactive	inactive	inactive				
Oc1ccc2c(c1)OC[C@@H](N1CCC(O)(c3ccc(F)cc3)CC1)[C@H]2O	inactive			inactive	inactive	inactive				
Cc1onc(-c2ccccc2)c1-c1ccc(S(N)(=O)=O)cc1	inactive			inactive	inactive	inactive				inactive
CCCCCCOC(=O)c1ccccc1O	inactive		inactive	inactive		inactive	inactive		inactive	
CO		inactive	inactive	inactive	inactive					inactive
NC(=O)c1ncn([C@@H]2O[C@H](CO)[C@@H](O)[C@H]2O)c1N	inactive		inactive	inactive		inactive				
O=Cc1ccccc1[N+](=O)[O-]	inactive				inactive	inactive				
Cn1cnc2c(=O)[nH]c(N)nc21		inactive	61.3 µM (active)	inactive	inactive	inactive				inactive
